24 compounds from PubChem BioAssay AID504652 (National Center for Advancing Translational Sciences (NCATS), 2011) can be followed below.

The structures appear in SMILES notation. Out of some 360,000 compounds screened, about 11,000 (3.1%) were called active. For the sample, actives were picked, then their nearest neighbours and some compounds at random. Unmarked numbers belong to inactive results. No stated cut-off is given here; in the data, active means activity change below about -30%; inactive means the rest.
On the % scale 0 is the no-effect control and ±100 the full control effect.

For this assay, the target named is D(1A) dopamine receptor (Homo sapiens) (UniProt P21728). Kind of assay: Antagonist of Human D 1 Dopamine Receptor: qHTS. The following applies: HEK293 TREx D1 cells, calcium flux, dopamine EC80; at 10 µM; active compounds read low. An outline of the steps: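 Calcium flux readout: force-coupled, inducible Hek293 Trex D1 line, cells induced overnight at 30 C with tetracycline, dye-loaded 30–90 min at RT. Antagonism scored against EC80 dopamine challenge given 180 s after compound.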
Chain of D(1A) dopamine receptor (Homo sapiens) (P21728 whole entry, looked up): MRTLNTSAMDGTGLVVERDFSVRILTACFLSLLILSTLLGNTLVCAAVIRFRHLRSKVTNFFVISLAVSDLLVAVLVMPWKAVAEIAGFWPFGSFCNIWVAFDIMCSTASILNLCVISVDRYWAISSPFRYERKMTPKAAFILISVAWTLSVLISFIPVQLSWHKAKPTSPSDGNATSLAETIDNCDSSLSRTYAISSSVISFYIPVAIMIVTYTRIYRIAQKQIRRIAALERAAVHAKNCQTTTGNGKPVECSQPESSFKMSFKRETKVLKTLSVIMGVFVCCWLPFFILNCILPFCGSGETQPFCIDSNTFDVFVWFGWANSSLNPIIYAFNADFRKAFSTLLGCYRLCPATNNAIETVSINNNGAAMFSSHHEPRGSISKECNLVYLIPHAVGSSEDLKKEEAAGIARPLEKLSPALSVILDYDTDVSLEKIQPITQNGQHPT
In general terms: In qHTS, concentration-response curves come from the screen itself.
In the case of `Cn1c(C(=O)N2CCC(C(=O)N3CCN(c4ccccc4)CC3)CC2)cc2sccc21`, the activity change, negative = inhibition was -14.6%.

Take `CCOc1ccc(N(C)S(=O)(=O)c2cc(-c3cnc(C)o3)ccc2OC)cc1`: the activity change, negative = inhibition was -5.97%.

As to `COc1ccc(Oc2coc3cc(OC(=O)c4cncc(Br)c4)ccc3c2=O)cc1`, the activity change, negative = inhibition is -0.64%.

Regarding `CNc1ccc(-c2nc(-c3ccccc3C)no2)cc1[N+](=O)[O-]`, the activity change, negative = inhibition is -6.85%.

Turning to `COc1ccccc1NC(=O)c1oc2ccccc2c1NC(=O)C(C)C`, the activity change, negative = inhibition is -5.69%.

In the case of `CCCn1nc(Oc2nc(NC(C)C)nc(N(C)C)n2)ccc1=O`, the activity change, negative = inhibition was -79.5% (active).

`O=C(COC(=O)c1cccc(Cl)c1)Nc1ccc2[nH]c(=O)[nH]c2c1`: the activity change, negative = inhibition was 2.99%.

With `Cc1ccc(S(=O)(=O)c2c(Nc3cccc(Cl)c3)sc(C(=O)c3ccc4c(c3)OCO4)c2N)cc1`, the activity change, negative = inhibition is -41.6% (active).

Take `Cn1ccnc1SCC(=O)Nc1ccc2c(c1)OCCO2`: the activity change, negative = inhibition is 7.91%.

In the case of `COc1ccccc1CSc1ncc(-c2ccc([N+](=O)[O-])cc2)[nH]1`, the activity change, negative = inhibition was -37.4% (active).

Turning to `CCOc1ccccc1C(=O)Nc1ccc2c(c1)N(C)C(=O)c1ccccc1S2`, the activity change, negative = inhibition is -16.7%.

Regarding `CCOC(=O)c1ccc(NC(=O)CCS(=O)(=O)c2ccc(C)cc2)cc1`, the activity change, negative = inhibition is 2.9%.

Consider `CCN(c1ccccc1)S(=O)(=O)c1cc(C(=O)NCc2ccccn2)ccc1C`, for which the activity change, negative = inhibition was -89.3% (active).

`Cc1ccccc1-c1nc2cc(NC(=O)c3cccc(OCCC(C)C)c3)ccc2o1`: the activity change, negative = inhibition is 0.754%.

In the case of `CNS(=O)(=O)c1cccc(C(=O)NCC2CCCCC2)c1`, the activity change, negative = inhibition is 15.5%.

In the case of `COc1cccc(CNC(=O)C(=O)NCC(c2cccs2)S(=O)(=O)c2ccccc2)c1` (centres undefined), the activity change, negative = inhibition was 10.2%.

Turning to `Cc1ccc(CCn2c3c(c4ccccc42)CN(C)CC3)cn1`, the activity change, negative = inhibition was -37.8% (active).

Take `Cc1ccc2cccc(NC(=O)C(C)Oc3ccc(C)c(C)c3)c2n1` (centres undefined): the activity change, negative = inhibition was -2.12%.

On to `Cc1ccc(C)c(Cn2c(C(=O)O)c(CNCc3cccs3)c3ccccc32)c1`, for which the activity change, negative = inhibition is 57.2%.

For the compound `COC(=O)c1ccccc1NC(=O)CSc1nnnn1C`, the activity change, negative = inhibition was -7.79%.

Take `COc1ccccc1CN1CCC(CNC(=O)c2cnn(-c3cccc(Cl)c3)c2C2CCN(C(=O)OC(C)(C)C)CC2)CC1`: the activity change, negative = inhibition was 3.93%.

For the compound `Cc1ccccc1NC(=O)CN1C(=O)C(C)(C)c2ccccc21`, the activity change, negative = inhibition was 10.3%.

Regarding `CCOC(=O)[C@@H]1[C@H]2COc3cc(OC)ccc3[C@H]2N2C(=O)N(c3ccc(F)cc3)C(=O)[C@]12C`, the activity change, negative = inhibition was -0.628%.

Regarding `COc1ccc(NC(=O)Cn2c(-c3ccc(OC)cc3)cn(-c3ccc(C)cc3)c2=O)cc1`, the activity change, negative = inhibition is 3.29%.
